In ChEMBL document CHEMBL5724796, “Tm Shift (DSF) assay results for EUbOPEN Chemogenomics Library” (2024):
Non-standard residues stand in square brackets, D forms with d. Residues, ends and D or L forms follow the SMILES beside them. *: point of attachment. Tyr(3-Cl) = N[C@@H](Cc1ccc(O)c(Cl)c1)C(=O)O; Benzoyl(3,5-Cl2) = O=C(c1cc(Cl)cc(Cl)c1)*; Lys(Et2) = CCN(CC)CCCC[C@H](N)C(=O)O; Gly(cPent) = N[C@H](C(=O)O)C1CCCC1; NH(propargyl) = C#CCN*; Boc = CC(C)(C)OC(=O)*

Tests used:
Details in all cases: Compound concentration 20.0 uM
[1] = biological target: Tyrosine-protein kinase ABL1 (Homo sapiens) (UniProt P00519)
Chain of Tyrosine-protein kinase ABL1 (Homo sapiens) (P00519 whole entry): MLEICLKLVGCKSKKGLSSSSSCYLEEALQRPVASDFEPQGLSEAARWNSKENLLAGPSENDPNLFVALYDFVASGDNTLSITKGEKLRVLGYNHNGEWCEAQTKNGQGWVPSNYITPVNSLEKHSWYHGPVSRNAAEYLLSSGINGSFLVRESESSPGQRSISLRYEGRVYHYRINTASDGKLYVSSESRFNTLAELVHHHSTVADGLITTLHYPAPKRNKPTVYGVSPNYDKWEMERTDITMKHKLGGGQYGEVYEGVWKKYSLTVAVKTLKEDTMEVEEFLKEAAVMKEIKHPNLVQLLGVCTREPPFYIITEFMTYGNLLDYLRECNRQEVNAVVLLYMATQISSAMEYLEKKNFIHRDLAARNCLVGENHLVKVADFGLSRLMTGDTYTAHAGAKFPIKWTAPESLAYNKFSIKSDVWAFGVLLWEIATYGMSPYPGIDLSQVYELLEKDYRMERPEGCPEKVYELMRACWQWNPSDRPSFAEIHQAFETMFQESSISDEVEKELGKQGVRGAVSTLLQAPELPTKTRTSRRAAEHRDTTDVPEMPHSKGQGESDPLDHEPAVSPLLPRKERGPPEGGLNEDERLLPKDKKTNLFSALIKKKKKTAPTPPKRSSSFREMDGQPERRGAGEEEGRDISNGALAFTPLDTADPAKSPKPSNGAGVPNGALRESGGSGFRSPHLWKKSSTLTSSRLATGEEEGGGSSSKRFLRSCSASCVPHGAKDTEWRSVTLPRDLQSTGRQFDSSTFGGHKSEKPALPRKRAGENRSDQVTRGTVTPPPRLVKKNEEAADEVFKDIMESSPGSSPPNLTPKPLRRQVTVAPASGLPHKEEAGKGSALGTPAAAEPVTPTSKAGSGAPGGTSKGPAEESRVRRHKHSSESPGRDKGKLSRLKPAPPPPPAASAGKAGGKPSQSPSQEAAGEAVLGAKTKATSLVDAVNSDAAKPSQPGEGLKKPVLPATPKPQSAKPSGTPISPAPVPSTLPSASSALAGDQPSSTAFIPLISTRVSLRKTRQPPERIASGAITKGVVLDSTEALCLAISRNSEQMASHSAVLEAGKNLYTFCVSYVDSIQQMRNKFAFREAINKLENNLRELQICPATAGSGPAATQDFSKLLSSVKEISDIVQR

[2] = biological target: Bromodomain-containing protein 4 (Homo sapiens) (UniProt O60885)
[3] = biological target: Cyclin-dependent kinase 2 (Homo sapiens) (UniProt P24941)
[4] = biological target: Casein kinase I isoform delta (Homo sapiens) (UniProt P48730)
Chain of Casein kinase I isoform delta (Homo sapiens) (P48730 whole entry, looked up, canonical isoform): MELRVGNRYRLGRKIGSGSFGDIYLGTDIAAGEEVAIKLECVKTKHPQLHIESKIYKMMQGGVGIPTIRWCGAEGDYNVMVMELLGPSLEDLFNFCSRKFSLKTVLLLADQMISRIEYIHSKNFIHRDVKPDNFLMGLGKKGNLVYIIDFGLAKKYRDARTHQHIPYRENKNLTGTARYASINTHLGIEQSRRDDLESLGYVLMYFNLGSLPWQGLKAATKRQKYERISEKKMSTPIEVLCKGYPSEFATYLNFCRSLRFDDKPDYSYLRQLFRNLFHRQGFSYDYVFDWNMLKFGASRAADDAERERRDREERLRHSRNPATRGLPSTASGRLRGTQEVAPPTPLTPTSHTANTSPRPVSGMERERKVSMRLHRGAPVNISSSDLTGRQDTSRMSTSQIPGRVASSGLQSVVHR

[5] = biological target: Glycogen synthase kinase-3 beta (Homo sapiens) (UniProt P49841)
Chain of Glycogen synthase kinase-3 beta (Homo sapiens) (P49841 whole entry, looked up): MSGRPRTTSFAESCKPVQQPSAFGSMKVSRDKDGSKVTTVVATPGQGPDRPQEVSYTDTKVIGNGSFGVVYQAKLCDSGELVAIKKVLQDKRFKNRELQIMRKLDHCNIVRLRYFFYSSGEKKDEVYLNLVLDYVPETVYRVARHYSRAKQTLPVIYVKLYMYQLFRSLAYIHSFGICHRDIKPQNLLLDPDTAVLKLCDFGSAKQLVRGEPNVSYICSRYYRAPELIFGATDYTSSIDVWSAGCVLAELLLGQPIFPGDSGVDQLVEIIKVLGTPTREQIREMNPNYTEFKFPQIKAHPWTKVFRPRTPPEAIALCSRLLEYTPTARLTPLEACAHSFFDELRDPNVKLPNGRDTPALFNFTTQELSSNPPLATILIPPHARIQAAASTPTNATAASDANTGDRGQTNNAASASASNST

[6] = biological target: Mitogen-activated protein kinase 1 (Homo sapiens) (UniProt P28482)
Chain of Mitogen-activated protein kinase 1 (Homo sapiens) (P28482 whole entry): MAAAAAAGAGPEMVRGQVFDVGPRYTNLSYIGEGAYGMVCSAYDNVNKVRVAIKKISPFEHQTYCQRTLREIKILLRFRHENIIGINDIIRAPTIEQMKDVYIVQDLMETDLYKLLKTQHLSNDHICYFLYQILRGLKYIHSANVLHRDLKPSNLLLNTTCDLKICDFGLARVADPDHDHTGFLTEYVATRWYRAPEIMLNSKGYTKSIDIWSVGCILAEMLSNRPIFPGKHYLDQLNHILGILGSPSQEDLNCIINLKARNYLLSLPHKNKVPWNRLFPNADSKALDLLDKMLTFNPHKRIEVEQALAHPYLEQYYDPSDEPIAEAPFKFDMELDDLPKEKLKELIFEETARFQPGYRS

[7] = biological target: T1, Aurora kinase A (Homo sapiens) (UniProt O14965)
T1 sequence (whole entry): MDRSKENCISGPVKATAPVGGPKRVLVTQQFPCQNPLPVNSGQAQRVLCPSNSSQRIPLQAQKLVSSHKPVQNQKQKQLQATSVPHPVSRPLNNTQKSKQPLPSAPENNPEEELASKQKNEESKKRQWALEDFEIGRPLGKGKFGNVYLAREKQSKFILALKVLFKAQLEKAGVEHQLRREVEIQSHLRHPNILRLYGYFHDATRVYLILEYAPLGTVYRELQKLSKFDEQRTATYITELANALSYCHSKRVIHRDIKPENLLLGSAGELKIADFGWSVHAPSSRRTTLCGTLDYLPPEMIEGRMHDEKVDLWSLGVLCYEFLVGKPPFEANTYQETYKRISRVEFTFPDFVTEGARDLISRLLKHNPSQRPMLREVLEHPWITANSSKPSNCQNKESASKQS

[8] = biological target: T2, Transcription intermediary factor 1-alpha (Homo sapiens) (UniProt O15164)
T2 sequence (whole entry): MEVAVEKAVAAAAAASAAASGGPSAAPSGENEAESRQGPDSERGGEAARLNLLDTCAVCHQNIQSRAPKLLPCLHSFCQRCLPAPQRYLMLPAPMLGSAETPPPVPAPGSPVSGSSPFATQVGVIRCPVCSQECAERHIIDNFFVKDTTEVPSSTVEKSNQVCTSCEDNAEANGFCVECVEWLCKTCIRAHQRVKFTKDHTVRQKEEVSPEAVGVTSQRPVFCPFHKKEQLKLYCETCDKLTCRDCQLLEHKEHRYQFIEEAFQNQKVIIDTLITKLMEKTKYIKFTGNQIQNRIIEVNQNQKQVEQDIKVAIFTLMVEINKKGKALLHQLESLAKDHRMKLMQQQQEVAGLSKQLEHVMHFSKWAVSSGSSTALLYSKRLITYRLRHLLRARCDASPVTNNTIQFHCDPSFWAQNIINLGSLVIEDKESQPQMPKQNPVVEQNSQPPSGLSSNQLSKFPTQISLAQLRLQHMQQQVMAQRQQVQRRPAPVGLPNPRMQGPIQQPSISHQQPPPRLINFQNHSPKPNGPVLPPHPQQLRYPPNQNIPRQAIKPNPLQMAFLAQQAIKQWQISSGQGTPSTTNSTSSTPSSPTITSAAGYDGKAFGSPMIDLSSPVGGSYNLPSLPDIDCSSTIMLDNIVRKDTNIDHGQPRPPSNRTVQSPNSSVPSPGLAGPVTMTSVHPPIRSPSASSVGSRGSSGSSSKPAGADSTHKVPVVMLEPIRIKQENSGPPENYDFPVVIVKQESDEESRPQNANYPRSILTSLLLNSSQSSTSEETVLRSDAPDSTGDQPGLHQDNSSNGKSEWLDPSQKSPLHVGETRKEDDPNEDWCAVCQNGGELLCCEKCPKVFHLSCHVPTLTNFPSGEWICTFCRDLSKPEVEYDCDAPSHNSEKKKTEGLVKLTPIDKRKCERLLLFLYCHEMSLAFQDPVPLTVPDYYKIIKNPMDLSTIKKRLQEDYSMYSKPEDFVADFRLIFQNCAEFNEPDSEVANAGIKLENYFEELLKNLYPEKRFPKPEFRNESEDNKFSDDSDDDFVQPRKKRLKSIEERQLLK

Row | SMILES | ΔTm [1] [°C] | ΔTm [2] [°C] | ΔTm [3] [°C] | ΔTm [4] [°C] | ΔTm [5] [°C] | ΔTm [6] [°C] | ΔTm [7] [°C] | ΔTm [8] [°C]
1 | O=C(NCC1CCOCC1)c1n[nH]cc1NC(=O)c1c(F)cccc1F | 0.15 | -2 | 3.53 | 1.77 | 14.4 | 0.1 | 1.73 | -0.72
2 | Oc1nc(-c2ccc(C(F)(F)F)cc2)nc2c1CSCC2 | 0.58 | -2.75 | 0.01 | -0.13 | 0.44 | 0.11 | -2.41 | -0.56
3 | C[C@H]1CCCN1Cc1nc2cc(NC(=O)c3ccc4c(cnn4C)c3)ccc2[nH]1 | 2.18 | -0.92 | 0.64 | 0.92 | -0.87 | 0.27 | -0.14 | -0.88
4 | Cc1ccc(C(=O)Nc2ccc(S(=O)(=O)O)c3cc(S(=O)(=O)O)cc(S(=O)(=O)O)c23)cc1NC(=O)c1cccc(NC(=O)Nc2cccc(C(=O)Nc3cc(C(=O)Nc4ccc(S(=O)(=O)O)c5cc(S(=O)(=O)O)cc(S(=O)(=O)O)c45)ccc3C)c2)c1 | 0.88 | -5.41 | -2.98 | -1.4 | -0.55 | -0.68 | 0 | -1.19
5 | CC(C)[C@H](NC(=O)[C@H](CCC(=O)O)NC(=O)[C@H](C)NC(=O)OC(C)(C)C)C(=O)N[C@H](C=O)CC(=O)O (Boc-AEVD-aldehyde) | 0.28 | -2.26 | -0.28 | -0.09 | -1.03 | -0.49 | -1.35 | -0.84
6 | O=C(NCCCCCCCCNC(=O)C(Cl)Cl)C(Cl)Cl | 0.05 | -2.38 | -0.1 | -0.18 | -1.79 | -0.02 | -1.73 | 1.02
7 | CCCCCCCCCCCCCCCCNNC(=O)c1cccs1 | 0.05 | -1.37 | -0.3 | 0.26 | -1.02 | 0.48 | -0.52 | -0.93
8 | CCCN1CCN(c2ccc(C(=O)NC3(C(=O)NCC#N)CCCCC3)cc2)CC1 | 0.17 | -1.33 | 0.57 | 0.09 | -0.34 | -0.16 | -0.29 | -0.56
9 | O=C(NCC(=O)N1CCCCC1)Nc1ccc2nnsc2c1 | 0.46 | -0.58 | 0.28 | 0.06 | 0.23 | -0.52 | -0.71 | 0.08
10 | CC(C)c1cc(C(=O)N2CC[C@@H](NC(=O)C3CC3)C2)[nH]n1 | 0.79 | -3.2 | 0.06 | -0.08 | -0.75 | 0.08 | -2.47 | 1.07
11 | Cc1ccc2[nH]c(-n3nc(C)c(Cc4ccccc4)c3O)nc2c1 | 0.97 | -3.32 | 0.2 | 0.73 | 0.42 | 0.56 | -1.88 | -0.69
12 | O=c1cc(-c2ccc(O)cc2)oc2c(CN3CCN(Cc4cccs4)CC3)c(O)cc(O)c12 | 2.39 | -1.3 | 1.5 | -0.79 | 2.99 | -1.64 | 3.95 | 2.2
13 | Nc1ncnc2c1ncn2[C@@H]1O[C@H](C[C@@H](N)CC[C@H](N)C(=O)O)[C@@H](O)[C@H]1O | 0.31 | -2.03 | -0.94 | 0.18 | -1.05 | -1.35 | -1.45 | -0.73
14 | Cn1ncc2c(-c3c(-c4ccc(F)cn4)nn4c3COC(C)(C)C4)ccnc21 | 0.22 | 0.28 | -0.29 | 1.41 | -0.58 | 0.32 | -1.67 | -1.33
15 | C[C@H](CN[C@@H](C(=O)Nc1ccc(-c2cnn(C)c2)cn1)c1ccccc1)c1ccc(C#N)cc1 | -0.21 | -5.89 | -3.07 | 1.03 | -2.94 | -4.97 | -1.84 | -1.37
16 | Cc1cc(/N=N/c2ccc3c(c2)CCC(=O)N3)c(N)cc1O | 2.28 | -0.4 | -0.28 | 0.68 | -0.3 | 0.09 | -0.6 | -0.66
17 | CC(C)N(CCCNC(=O)Nc1ccc(C(C)(C)C)cc1)C[C@H]1O[C@@H](n2ccc3c(N)ncnc32)[C@H](O)[C@@H]1O | 0.45 | -1.62 | 0.52 | 0.47 | -0.31 | 0.01 | 0.01 | -1.18
18 | C#CCNC(=O)[C@H](CO)NC(=O)[C@H](CCCCN(CC)CC)NC(=O)[C@@H](NC(=O)[C@@H](NC(=O)[C@H](Cc1ccc(O)c(Cl)c1)NC(=O)c1cc(Cl)cc(Cl)c1)C1CCCC1)[C@@H](C)CC ({Benzoyl(3,5-Cl2)}-[Tyr(3-Cl)][Gly(cPent)]I[Lys(Et2)]S-{NH(propargyl)}) | 0.75 | -3.03 | 0.1 | 0.08 | -0.72 | 0.49 | -2.28 | 0
19 | CCOc1ccc(S(=O)(=O)Nc2ccc(Cl)cc2C#Cc2cnc(C(=O)O)cc2OC)c2ncccc12 | 0.04 | -2.23 | -0.26 | -7.02 | -2.42 | -0.03 | -2.9 | 0.7
20 | Nc1cccc(Nc2ncc(-c3ccc(Cl)cc3)o2)c1 | 9.33 | 0.39 | 9.01 | 0.43 | 7.51 | 0.54 | 6.87 | -0.45
21 | COc1cccc(Nc2c(C(N)=O)cnc3c(C)cc(S(=O)(=O)c4cccc(C(=O)N(C)C)c4)cc23)c1 | 0.62 | -2.14 | 0.36 | -0.04 | 0.04 | 0.14 | -0.98 | -0.26
